Peg3 promoter = Peg3 promoter-driven luciferase inhibitors, primary screen, cell-based, HeLa, luciferase luminescence. HeLa PEG-Prom luciferase reporter, overnight. 360,000 compounds, 1.7% hits. inhibition, % at 20 µM;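 active = inhibition of at least 50% at 20 µM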
CF NFkB inh = inhibitors of PAF-induced NF-kB signaling, primary screen, cell-based, GFP fluorescence, uHTS | AID 588850, 2011 | 360,000 compounds, 0.86% hits | inhibition, % at 5 µM | KKLEB NF-kB-GFP reporter, GFP fluorescence overnight;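 active = at least 50% inhibition at 5 µM, scaled per plate between neutral and stimulator controls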;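 note: PAF is a Pseudomonas aeruginosa culture filtrate used as stimulus; plate controls were PAF-stimulated DMSO wells for no effect and unstimulated DMSO wells for full effect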
KKLEB cytotox = cytotoxicity in KKLEB CF airway cells, primary screen, cytotoxicity control for CF NF-kB inhibitor project, cell-based, uHTS, fluorescence assay plates. KKLEB CF airway cells viability, ATPlite luminescence, overnight; hits give low values; cells stimulated with P. aeruginosa culture filtrate. 360,000 compounds, 0.36% hits. AID 602141, 2011. activity change (cytotoxicity), % at 5 µM;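 active = corrected activity change at or below -50% at 5 µM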
TWEAK-Fn14 inh = inhibitors of TWEAK-Fn14 signaling, primary screen, luciferase reporter cells, uHTS | TWEAK-stimulated Fn14 reporter cells, luciferase luminescence, 8 h | inhibition, % at 10 µM | 360,000 compounds, 2% hits; in the data active = inhibition above about 50%
TROY NFkB inh = inhibitors of TROY-driven NF-kB signaling, primary screen, Q293 LMP1-TROYcd cells, NF-kB luciferase, uHTS. Q293 LMP1-TROYcd NF-kB luciferase reporter, 4 h. inhibition, % at 10 µM. AID 1347056, 2019. 360,000 compounds, 0.98% hits;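 active = compounds whose plate-normalised and pattern-corrected inhibition of the luciferase reporter signal at the single screening dose is 50% or more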
HIF-2a inh = HIF-2a reporter inhibitors, primary screen, luminescence, 786-0 RCC cells; 786-0 RCC cells HIF-2a reporter, luciferase luminescence, overnight; inhibition, % at 18.8 µM; 360,000 compounds, 0.72% hits; AID 624352, 2012;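 active = inhibition of the luminescence signal of 40% or more relative to plate controls, in a single-dose primary screen at 18.75 µM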
CF NFkB conf = inhibitors of PAF-induced NF-kB signaling, retest, confirmation, cell-based, GFP fluorescence, single concentration; 1,300 compounds, 64% hits; inhibition, % at 5 µM; shares compounds with CF NFkB inh; KKLEB CF airway cells, overnight; AID 602472, 2012; in the data active = inhibition above about 40%;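 note: stimulus PAF is a Pseudomonas aeruginosa filtrate and not platelet activating factor; plate controls were DMSO wells with stimulus for no effect and unstimulated DMSO wells for full effect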
Mdm2 MdmX conf = retested Mdm2-MdmX interaction blockers, confirmation, cell-based, luminescence, single concentration, set 2 | shares compounds with HIF-2a inh | 740 compounds, 99% hits | SaOS-2 split-luciferase Mdm2/MdmX complementation | inhibition, % at 8 µM;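 active = mean inhibition of the luminescence signal across two replicates at or above 26 percent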
HIF-2a inh conf = HIF-2a reporter inhibitor retest, confirmation, luminescence, 786-0 RCC cells; shares compounds with HIF-2a inh; HIF-2a luciferase reporter luminescence, overnight; inhibition, % at 18.8 µM; 1,800 compounds, 56% hits; AID 651580, 2012;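 active = mean inhibition across four replicates of at least 40 percent at the single tested concentration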
HIF-1a counter = HIF-1a luciferase reporter signal reduction – MiaPaCa-2 cells, single concentration, counter-screen for HIF-2a inhibitor project, confirmation; MiaPaCa-2 HIF-1a luciferase reporter, desferoxamine, overnight; shares compounds with HIF-2a inh; inhibition, % at 18.8 µM; 1,800 compounds, 72% hits;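 active = mean inhibition of the reporter signal across four replicates at the single tested dose of 50% or more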
* = called active by the depositor; · = no result given. Compounds with a hit are over-represented: about 4% of the library has one in this group of screens.

SMILES	Peg3 promoter	CF NFkB inh	KKLEB cytotox	TWEAK-Fn14 inh	TROY NFkB inh	HIF-2a inh	CF NFkB conf	others
COc1ccc(NC(=O)Nc2nnc(-c3ccccc3SCc3ccccc3)s2)cc1	-2.0	50.3*	-34.6	-10.8	-3.0	16.7	21.1
Cc1ccc(S(=O)(=O)N2CCN(c3ccnc4cc(Cl)ccc34)CC2)cc1C	4.1	19.2	-26.0	9.6	25.2	21.8	·
COc1ccc(N2CCN(C(=O)[C@@H](NC(=O)c3ccccc3Cl)C(C)C)CC2)cc1	9.0	5.3	2.6	41.7	-3.0	9.0	·
COc1cc(Cl)ccc1NC(=S)N(CCN(C)C)C(C)c1ccncc1 (configuration not stated)	13.6	15.7	-2.8	-0.7	-6.4	17.4	·
O=[N+]([O-])c1cccc(/C=N/Nc2nnc(-c3ccccc3)c(-c3ccccc3)n2)c1	12.1	19.7	7.1	-3.5	-26.6	18.3	·
COc1ccc(C2(c3ccc(OC)cc3)NC(=O)N(CC(=O)Nc3ccccc3)C2=O)cc1	-0.1	-5.7	9.0	-3.8	6.5	18.3	·
Cc1ccc(C)c(S(=O)(=O)Nc2ccc(C(=O)NCCCN3CCCC3=O)cc2)c1	4.0	-15.0	-3.0	-10.2	0.8	3.6	·
CC1CCN(C(=O)c2ccc(CS(=O)(=O)Cc3ccccc3)cc2)CC1	-6.9	-8.8	-3.8	18.2	3.7	10.5	·
Cc1[nH]n(-c2ccccc2)c(=O)c1/C=N/NC(=O)c1ccccc1F	1.0	-3.2	-13.9	8.3	-23.6	6.1	·
O=C(c1cc([N+](=O)[O-])ccc1N1CCOCC1)N1CCN(c2ccccc2)CC1	-11.3	52.9*	-37.4	-9.7	30.8	22.5	59.4*
BrC(=C\c1ccccc1)/C=N/n1cnnc1	110.6*	57.6*	-10.0	71.6*	16.1	61.5*	-77.2	HIF-2a inh conf=22.8;HIF-1a counter=97.2*
C=C1C(=O)OC2CC1C(OC(C)=O)CC(C)=CCCC(C)=CCCC2(C)O (configuration not stated)	98.9*	93.8*	-44.4	70.7*	38.4	91.5*	32.1	HIF-2a inh conf=92.4*;HIF-1a counter=104.2*
O=C(CN1C(=O)NC2(CCCc3ccccc32)C1=O)N1CCN(C(=O)c2ccco2)CC1 (configuration not stated)	16.2	-7.9	4.5	6.5	-5.8	9.6	·
O=c1c(Cc2c(F)cccc2Cl)c(O)ccn1CCCn1ccnc1	10.6	7.3	-1.0	-1.8	-4.7	17.4	·
CCC(CO)Oc1cc(NCc2cc(C)cc(C)c2)c2ncn(C(C)C)c2c1 (configuration not stated)	-20.0	67.3*	-3.5	26.5	1.0	2.9	23.7
Cn1c(Sc2ccc(Cl)cc2)c(C=O)c2ccccc21	53.8*	76.3*	-28.9	80.1*	55.0*	26.3	81.1*	Mdm2 MdmX conf=92.5*
COc1ccc(-c2cc(-c3nc4ccccn4c3NCc3ccccc3)ccc2OC)cc1	99.7*	71.0*	-30.2	-9.2	-22.0	-76.8	96.6*	Mdm2 MdmX conf=102.5*
O=C(NC1CCCC(C(F)(F)F)C1)c1ccc([N+](=O)[O-])o1 (configuration not stated)	71.3*	92.4*	-15.9	7.6	-8.0	29.6	53.3*
N#CC(C#N)=C1C=CC=CN1/C(=C\c1ccco1)C(=O)c1ccccc1	99.4*	95.9*	-34.9	75.5*	69.1*	91.1*	68.4*	HIF-2a inh conf=97.7*;HIF-1a counter=104.8*
C=C(CCC(=O)c1ccccc1)C(=O)c1ccccc1	62.9*	79.6*	-40.0	57.2*	-33.6	-49.8	-63.1
CCCCN(C(=S)Nc1ccc(F)cc1)c1c(N)n(CCC)c(=O)[nH]c1=O	10.7	0.2	-2.5	11.8	-4.6	18.6	·
COc1ccc2c(c1)c(C(C)=O)c(C)n2-c1ccc(C(C)=O)cc1	16.4	64.0*	-3.4	14.7	26.8	9.5	74.5*
CCC(C)c1ccc(OCCN2CCCC2)cc1 (configuration not stated)	-1.8	7.8	-7.0	-14.2	-7.6	-9.5	·
Cc1ccc2c(c1)C(=C(C#N)C#N)C(=O)N2CCN1CCOCC1	24.6	15.8	-13.2	36.7	16.1	10.0	·
COC1=C(Nc2ccc(O)cc2)C(=O)c2ccccc2C1=O	-36.0	18.8	4.0	-4.6	-17.9	-99.8	·
SMILES	Peg3 promoter	CF NFkB inh	KKLEB cytotox	TWEAK-Fn14 inh	TROY NFkB inh	HIF-2a inh	CF NFkB conf	others
Cn1nnnc1Sc1ncnc2scc(-c3ccccc3Cl)c12	105.6*	56.2*	-23.5	51.5*	37.7	65.4*	23.9	HIF-2a inh conf=31.8;HIF-1a counter=90.7*
C=C1C(=O)C2=CC1CCC(=O)C1(C)CCC(OC(C)=O)C(C)(C)C1CC2O (configuration not stated)	98.8*	82.6*	9.2	100.7*	46.3	85.9*	83.5*	HIF-2a inh conf=95.5*;HIF-1a counter=104.9*
N#C/C(=C\c1cccc(NC(=O)c2ccccc2Cl)c1)C(=O)NCCc1ccccc1	12.2	81.7*	-31.1	37.8	13.6	79.7*	8.9	HIF-2a inh conf=44.9*;HIF-1a counter=92.6*
CCCC1O[C@@H]2C[C@H]3[C@@H]4CCC5=CC(=O)C=C[C@]5(C)[C@H]4[C@@H](O)C[C@]3(C)[C@]2(C(=O)CO)O1 (some centres not stated)	3.6	89.9*	21.7	1.1	30.1	27.7	22.7
Cn1nnnc1Sc1ncnc2scc(-c3cccc(S(C)(=O)=O)c3)c12	100.1*	52.1*	-14.0	60.9*	26.7	63.4*	17.5	HIF-2a inh conf=31.9;HIF-1a counter=65.7*
COc1cc(-c2nc(-c3ccc(NC(=O)c4ccc5c(c4)OCO5)cc3)no2)cc(OC)c1OC	-76.6	58.0*	-49.3	-90.4	-39.3	-137.9	42.2*	Mdm2 MdmX conf=87.7*
COc1cc([N+](=O)[O-])cc2cc(C(=O)N3CCN=C3c3ccccc3)c(=O)oc12	11.8	9.0	-12.9	0.3	15.1	6.8	·
C[C@]12C(=O)N(c3cccc(Cl)c3)C(=O)N1[C@@H]1c3ccccc3OC[C@@H]1[C@H]2c1ccccc1	-4.1	5.7	10.1	-15.1	6.6	4.0	·
Oc1ccccc1-c1cc(-c2ccccc2)no1	-256.2	-4.7	-8.8	40.1	-32.4	-227.6	·

Compound activity deposited in PubChem BioAssay by Sanford-Burnham Center for Chemical Genomics.
